Experimental data reported in PubChem BioAssay (Tox21).
Where “and” joins values, the source holds several entries; their conditions need not be identical. Equal entries are not always repeated. Records with an inconclusive call do not appear. A call without a number means that no potency is given here. Some structures have more than one record in an assay (separate samples or runs), and their calls can disagree. Calls of active or inactive are those of the source. Unless noted, the call rests on the fitted dose curve; in most records, active means well fitted curve in the direction sought with a large enough effect in the repeat runs; inconclusive means weak or mixed curves; inactive means no such curve, though single readings can be large; an effect the other way counts as inactive or inconclusive. Starred links: 1 amine or outer side, 2 acyl side, 3 side chain; linkers in the order of their positions; H or OH if unused. Positions of bridges follow the written chain, without caps; N, C: chain ends. Non-standard residues stand in square brackets, D forms with d. Residues, ends and D or L forms follow the SMILES beside them. Chains are numbered I, II in the order given. Actinocin(9to1) = Cc1c2oc3c(C)ccc(C(=O)[*:1])c3nc-2c(C(=O)[*:2])c(N)c1=O; NMeV = CN[C@H](C(=O)O)C(C)C; Sar = CNCC(=O)O

Experiments:
[1] = qHTS assay to identify small molecule agonists of the vitamin D receptor (VDR) signaling pathway - cell viability counter screen (AID 743224); further: nearly all actives have a fitted effect of over 50% in size; further: potency means the concentration at half of the fitted maximal effect
Summary of the method: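 VDR-bla cells, 4 h after plating, exposed to compounds for 16 h at 37C; viability then read in the same wells as CellTiter-Glo luminescence after 30 min at room temperature, following the bla FRET read.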

[2] = qHTS assay to identify small molecule antagonists of the vitamin D receptor (VDR) signaling pathway - cell viability counter screen (AID 743225); further: nearly all actives have a fitted effect of over 50% in size; further: potency means the concentration at half of the fitted maximal effect
Summary of the method: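 Cells (VDR-UAS-bla HEK 293T) are plated, rested 4 h at 37C, dosed with compound and 3 nM final 1-alpha,25-dihydroxy vitamin D3, and incubated 16 h. Viability is taken from CellTiter-Glo luminescence in the reporter wells.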

[3] = qHTS assay to identify small molecule agonists of the NFkB signaling pathway - cell viability counter screen (AID 1159515; calls by dose curve; further: nearly all actives have a fitted effect of over 55% in size; further: potency means the concentration at half of the fitted maximal effect)
Summary of the method: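 NFkB-bla ME-180 cells, 2,000/well, plated overnight at 37 C; compound added for 5 hr at 37 C. Viability read in the same wells as the bla reporter, by CellTiter-Glo luminescence after 30 min at room temperature.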

[4] = qHTS assay to identify small molecule agonists of the endoplasmic reticulum stress response signaling pathway - cell viability counter screen (AID 1159517; calls by dose curve; further: nearly all actives have a fitted effect of over 50% in size; further: potency means the concentration at half of the fitted maximal effect)
Summary of the method: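 Cells, HeLa ESRE-bla; density, 1,500/well; dosing, 5 hr at 37 C, 5% CO2; readout, CellTiter-Glo luminescence after 30 min RT.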

[5] = target: Nuclear receptor ROR-gamma (Homo sapiens) (UniProt P51449); assay: qHTS assay to identify small molecule antagonists of the retinoid-related orphan receptor gamma (ROR-gamma) signaling pathway (AID 1159521; further: nearly all actives have a fitted effect of over 50% in size; further: potency means the concentration at half of the fitted maximal effect)
Summary of the method: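 RORγ antagonism is scored from reduced reporter luminescence in Tet-on CHO cells. Induction used 1 uM final doxycycline hyclate for 16 h at 37 C, following a 2 h compound exposure.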

[6] = qHTS assay to identify small molecule agonists of the RXR signaling pathway - cell viability counter screen (AID 1159529); further: nearly all actives have a fitted effect of over 50% in size; further: potency means the concentration at half of the fitted maximal effect
Summary of the method: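 Cell viability is measured by CellTiter-Glo luminescence, 30 min at room temperature, in wells already read for beta-lactamase. Engineered HEK 293T cells (RXR-alpha-UAS-bla) are dosed 16 hr at 37 C. Tetraoctyl ammonium bromide serves as positive control.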

[7] = qHTS assay to identify small molecule antagonists of the retinoid acid receptor (RAR) signaling pathway - cell viability counter screen (AID 1159551); further: nearly all actives have a fitted effect of over 35% in size
Summary of the method: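 C3RL4 RARE-luciferase cells, 1,000/well, incubated overnight, then dosed with compound plus 1 uM retinol (final). After 6 hr at 37 C, viability read by CellTiter-Glo ATP luminescence following 30 min at room temperature.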

[8] = qHTS assay to identify small molecule antagonists of the estrogen related receptor (ERR) signaling pathway (AID 1224819)
Summary of the method: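 ERR reporter cell line (NTP) plated at 2,000 cells/well, settled 6 h at 37C/5% CO2, then exposed to LOPAC compounds for 18 h at 37C. One-Glo luciferase luminescence read after 30 min at room temperature.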

[9] = qHTS assay to identify small molecule agonists of the estrogen related receptor (ERR) signaling pathway (AID 1224820)
Summary of the method: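 Quantitative HTS of the LOPAC library used NTP ERR reporter cells treated 18 h at 37 C. Signal is luminescence after One-Glo addition and a 30 min room-temperature incubation.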

[10] = test system: estrogen-related receptor alpha (ERRalpha) with PGC-1alpha coactivator, human; assay: qHTS assay to identify small molecule antagonists of the estrogen related receptor signaling pathway with the pleiotropic PPARgamma coactivator (PGC) (AID 1224821; calls by dose curve)
Summary of the method: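 Quantitative HTS for antagonism: PGC/ERR cells received compounds after 6 h attachment and were incubated 18 h at 37 C, with luminescence (One-Glo) as the endpoint.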

[11] = qHTS assay to identify small molecule antagonists of the estrogen related receptor signaling pathway with the pleiotropic PPARgamma coactivator (PGC) cell viability counter screen (AID 1224822; further: potency means the concentration at half of the fitted maximal effect)
Summary of the method: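 PGC/ERR cells rested 6 h, then compound-treated 17.5 h at 37 C. CellTiter-Fluor added for 30 min at 37 C, viability measured by fluorescence intensity.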

[12] = qHTS assay to identify small molecule agonists of the estrogen related receptor signaling pathway with the pleiotropic PPARgamma coactivator (PGC) (AID 1224823)
Summary of the method: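 Cell-based luciferase assay in the NTP-supplied PGC/ERR line, 2,000 cells/well; 18 h compound exposure at 37 C, luminescence after One-Glo.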

[13] = qHTS assay to identify small molecule antagonists of the retinoid-related orphan receptor gamma (ROR-gamma) signaling pathway - cell viability counter screen (AID 1159520); further: nearly all actives have a fitted effect of over 50% in size; further: potency means the concentration at half of the fitted maximal effect
Summary of the method: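 Cytotoxicity was read from cellular ATP (CellTiter-Glo luminescence) after 16 hr at 37 C with 1 uM doxycycline induction. The inducer was added 2 hr after compound transfer to Tet-on ROR gamma CHO cells.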

[14] = qHTS assay to identify small molecule agonists of the AP-1 signaling pathway - cell viability counter screen (AID 1159525; calls by dose curve; further: nearly all actives have a fitted effect of over 55% in size; further: potency means the concentration at half of the fitted maximal effect)
Summary of the method: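 Luminescent ATP readout (Cell Titer Glo, 30 min RT), normalised to DMSO and tetra n-octyl ammonium bromide controls. Cells were ME-180 AP-1-bla in 0.5% dialyzed FBS Opti-MEM, with a 5 h, 37 °C compound exposure.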

[15] = qHTS assay to identify small molecule antagonists of the retinoic acid receptor (RAR) signaling pathway (AID 1159552; further: nearly all actives have a fitted effect of over 50% in size; further: potency means the concentration at half of the fitted maximal effect)
Summary of the method: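 Quantitative HTS in C3RL4 RARE-luciferase reporter cells. Compounds were added with 1 uM (final) retinol; luminescence was read after 6 hr.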

[16] = qHTS assay to identify small molecule agonists of the retinoic acid receptor (RAR) signaling pathway (AID 1159553)
Summary of the method: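 C3RL4 RARE-luciferase cells were seeded at 1,000/well and grown overnight at 37 C, then exposed to compounds for 6 hr at 37 C, 5% CO2. Luciferase reagent was added and luminescence was read after 30 min at room temperature.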

[17] = target: Retinoic acid receptor RXR-alpha (Homo sapiens) (UniProt P19793); assay: qHTS assay to identify small molecule agonists of the RXR signaling pathway (AID 1159527; calls by dose curve; further: nearly all actives have a fitted effect of over 35% in size)
Summary of the method: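 qHTS of the Tox21 10K library in GeneBLAzer RXR-alpha HEK 293T cells carrying a beta-lactamase reporter […]; 16 hr treatment, 9-cis retinoic acid as agonist control, FRET read-out.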

[18] = qHTS assay to identify small molecule antagonists of the estrogen related receptor (ERR) signaling pathway - cell viability counter screen (AID 1224818); further: series mostly up to about 46 µM
Summary of the method: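 ERR cells, 2,000 per well, compound added after 6 h and incubated 17.5 h at 37 C. Viability read by CellTiter-Fluor fluorescence after a further 30 min at 37 C.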

Retinoic acid receptor RXR-alpha (Homo sapiens), sequence (P19793 whole entry, looked up): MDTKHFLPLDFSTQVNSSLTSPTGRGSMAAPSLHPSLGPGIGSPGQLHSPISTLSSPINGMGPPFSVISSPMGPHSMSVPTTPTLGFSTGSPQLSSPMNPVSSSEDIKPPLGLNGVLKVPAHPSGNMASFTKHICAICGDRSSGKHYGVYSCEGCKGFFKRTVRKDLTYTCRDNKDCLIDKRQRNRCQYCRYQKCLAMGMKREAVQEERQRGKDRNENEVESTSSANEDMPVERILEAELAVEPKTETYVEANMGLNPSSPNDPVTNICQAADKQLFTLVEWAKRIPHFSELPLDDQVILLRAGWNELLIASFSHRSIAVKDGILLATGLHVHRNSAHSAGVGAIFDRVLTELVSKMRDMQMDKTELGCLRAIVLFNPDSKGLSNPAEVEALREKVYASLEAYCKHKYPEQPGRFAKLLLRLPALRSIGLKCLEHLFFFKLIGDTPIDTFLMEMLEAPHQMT

Row | SMILES | Potency [1] | Potency [2] | Potency [3] | Potency [4] | Potency [5] | Potency [6] | Potency [7] | Potency [8] | outcome [9] | Potency [10] | Potency [11] | outcome [12] | Potency [13] | Potency [14] | Potency [15] | Potency [16] | Potency [17] | Potency [18]
1 | CCN(CC)C(=S)SSC(=S)N(CC)CC | 110 nM (active) and 39.8 nM (active) and 188 nM (active) | inactive | 1 µM (active) and inactive | inactive | 344 nM (active) and 44.3 nM (active) and 188 nM (active) | 199 nM (active) and 213 nM (active) | inactive | 10.9 µM (active) and 16.2 µM (active) | inactive | 386 nM (active) and 1.39 µM (active) | 386 nM (active) and 220 nM (active) | inactive |  |  |  |  |  | 
2 | BrC1CCC(Br)C(Br)CCC(Br)C(Br)CCC1Br (stereo not given) | 18.5 µM (active) | 16.5 µM (active) | inactive | inactive | 27.2 µM (active) and 58 µM (active) | 15.4 µM (active) and 18.5 µM (active) | inactive |  |  |  |  |  | 43.1 µM (active) | inactive |  |  |  | 
3 | CCCCC(CC)COC(=O)CC(C(=O)OCC(CC)CCCC)S(=O)(=O)O (stereo not given) | 42 µM (active) and 43.6 µM (active) | 21.1 µM (active) and 15.5 µM (active) | 47.1 µM (active) and 49 µM (active) |  | inactive | 21.1 µM (active) and 43.6 µM (active) |  |  |  |  |  |  |  | 42 µM (active) and 49 µM (active) | inactive | inactive |  | 
4 | Oc1ccc(Cl)cc1Cc1cc(Cl)ccc1O | 11.2 µM (active) and 38.9 µM (active) | 28 µM (active) and 6.74 µM (active) | inactive | 54.9 µM (active) and inactive |  | 49.9 µM (active) |  |  |  |  |  |  | 24.8 µM (active) | 55.9 µM (active) | 31.2 µM (active) and 27.3 µM (active) | inactive |  | 
5 | O=C(O[C@@H]1Cc2c(O)cc(O)cc2O[C@@H]1c1cc(O)c(O)c(O)c1)c1cc(O)c(O)c(O)c1 | inactive | inactive | inactive | inactive |  | inactive | inactive |  |  |  |  |  | inactive | inactive | inactive | inactive | inactive | 
6 | Cc1c2oc3c(C)ccc(C(=O)N[C@@H]4C(=O)N[C@H](C(C)C)C(=O)N5CCC[C@H]5C(=O)N(C)CC(=O)N(C)[C@@H](C(C)C)C(=O)O[C@@H]4C)c3nc-2c(C(=O)N[C@@H]2C(=O)N[C@H](C(C)C)C(=O)N3CCC[C@H]3C(=O)N(C)CC(=O)N(C)[C@@H](C(C)C)C(=O)O[C@@H]2C)c(N)c1=O (I: T[dV]P[Sar][NMeV] / II: T[dV]P[Sar][NMeV]; ester I:1-I:C, II:1-II:C; linker I:N-II:N via Actinocin(9to1)) | 26.8 µM (active) and inactive | inactive | inactive | 26.8 nM (active) and 107 nM (active) | 29.8 nM (active) and 188 nM (active) | inactive |  |  |  |  |  |  | 59.4 nM (active) and 59.6 nM (active) | inactive | 16.8 nM (active) and 10.6 nM (active) |  |  | 
7 | COc1ccc(CCN(C)CCCC(C#N)(c2ccc(OC)c(OC)c2)C(C)C)cc1OC (stereo not given) |  |  | inactive | inactive | inactive |  | inactive |  |  |  |  |  | inactive | inactive |  |  |  | inactive
